The whole screen tested about 96,000 compounds, of which about 19,000 (20%) were called active.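 Rule for the calls: active = blocking of liver enzyme CYP2C9 beyond about 50% at 5 µM (limit read from the data); inactive = the rest.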 Not all results are given here.
Molecular target: Cytochrome P450 2C9 (Homo sapiens) (UniProt P11712)
Assay: blockers of cytochrome P450 2C9 activity – biochemical, luminescence, ADME assay, primary screen (AID 777)
Conditions: CYP2C9 Supersomes, luciferin-H conversion, at 5 µM, stronger effect = higher value

Sequence of Cytochrome P450 2C9 (Homo sapiens) (P11712 whole entry, looked up): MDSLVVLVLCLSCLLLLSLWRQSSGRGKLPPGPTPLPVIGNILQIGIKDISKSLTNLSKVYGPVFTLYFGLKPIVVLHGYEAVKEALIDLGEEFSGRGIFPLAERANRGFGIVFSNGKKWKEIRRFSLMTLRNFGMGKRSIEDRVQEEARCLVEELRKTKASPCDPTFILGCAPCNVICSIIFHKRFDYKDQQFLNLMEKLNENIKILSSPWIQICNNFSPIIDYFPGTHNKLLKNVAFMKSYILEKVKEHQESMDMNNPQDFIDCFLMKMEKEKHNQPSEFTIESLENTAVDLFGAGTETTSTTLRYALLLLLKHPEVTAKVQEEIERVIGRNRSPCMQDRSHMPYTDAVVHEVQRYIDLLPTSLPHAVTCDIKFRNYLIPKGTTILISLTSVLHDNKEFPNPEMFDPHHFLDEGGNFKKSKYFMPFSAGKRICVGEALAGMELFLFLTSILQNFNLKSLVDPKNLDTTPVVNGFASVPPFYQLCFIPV

Row | SMILES | inhibition
1 | CC(=O)N1CCN(C(=O)c2cccc(S(=O)(=O)Nc3ccc(C)cc3)c2)CC1 | 0.3% (inactive)
2 | COc1cc(OC)cc(C(=O)Nc2ncc3c(n2)CC(C)(C)CC3=O)c1 | -12.1% (inactive)
3 | Cn1nc(C(F)(F)F)c2cc(NC(=O)OCC(C)(C)C)sc21 | -4.4% (inactive)
4 | CCCCCCOc1ccc(OC(=O)c2cccnc2)cc1 | 10% (inactive)
5 | CCC(=O)Nc1ccc(C(=O)Nc2cc(C)on2)cc1 | 8.5% (inactive)
6 | O=S(=O)(/N=C(/Nc1ccccn1)c1ccccc1)c1ccc(Cl)cc1 | 29% (inactive)
7 | CCOC(=O)CN(Cc1ccc(OC)c(OC)c1)S(=O)(=O)c1ccc(OC)cc1 | 64% (active)
8 | Cc1ccc(NC(=O)N2CCC(c3nc4c(nnn4Cc4c(F)cccc4Cl)c(=O)[nH]3)CC2)cc1 | 87.7% (active)
9 | COC(=O)CNC(c1ccccc1Cl)c1cc(Br)ccc1NC(=O)CCN1CCOCC1 (stereo unspecified) | 7.3% (inactive)
10 | CN(C(=O)COc1nnc(-c2cccs2)c(-c2cccs2)n1)c1ccccc1 | 89.6% (active)
11 | O=C(Nc1ccc2oc(-c3ccc4ccccc4c3)nc2c1)c1cccs1 | 27.5% (inactive)
12 | COc1cccc(N2C(=O)CC(N3CCN(S(=O)(=O)c4ccccc4)CC3)C2=O)c1 (stereo unspecified) | 6.5% (inactive)
13 | O=C(CNS(=O)(=O)c1cccc(C(F)(F)F)c1)Nc1ccccc1F | -19.7% (inactive)
14 | Cc1ccc(S(=O)(=O)NCC(=O)OCC(=O)N2CCc3ccccc32)cc1 | -28.2% (inactive)
15 | Cc1cc(C(=O)COC(=O)CCCN2C(=O)c3ccccc3C2=O)c(C)n1C | -21.1% (inactive)
16 | COCc1cc(=O)[nH]c2cc(NC(=O)C(F)(F)F)c(C)cc12 | 13.9% (inactive)
17 | CCOC(=O)c1c(C)oc2ccc(OCC(=O)N(CC)CC)cc12 | -13.4% (inactive)
18 | CC(Nc1nc(N2CCCC2)nc2ccccc12)c1ccccc1 (stereo unspecified) | 11.6% (inactive)
19 | CCC1=C/C(=C\c2ccc3c(c2)OCO3)C(=O)S1 | 16.7% (inactive)
20 | CC(c1ccccn1)N(CCN(C)C)C(=S)Nc1ccccc1F (stereo unspecified) | -1.3% (inactive)
21 | Nc1ccc(-c2nnc(-c3ccc(-c4ccccc4)cc3)o2)cc1 | 78.7% (active)

Row | SMILES | inhibition
22 | Cc1ccc(S(=O)(=O)N2CCCC2CO)cc1 (stereo unspecified) | -37% (inactive)
23 | Cc1noc(NS(=O)(=O)c2ccc(NC(=O)C34CCC(CC3)C4)cc2)c1C | 0.8% (inactive)
24 | CC(=O)c1cn(CCCCCCCCCCn2cc(C(C)=O)c(=O)[nH]c2=O)c(=O)[nH]c1=O | 3.4% (inactive)
25 | COc1cc(/C=N/Nc2nn3cnnc3c3ccccc23)cc(OC)c1OC | 25.9% (inactive)
26 | CC(C)c1nc2oc3c(N4CCN(C)CC4)ncnc3c2c2c1CCC2 | 24% (inactive)
27 | Cc1ccc(C(CC(=O)O)Nc2nc(N3CCCCC3)nc(N3CCCCC3)n2)cc1 (stereo unspecified) | 45.8% (inactive)
28 | Cc1[nH]nc(-c2ccc(OCc3cnn(-c4ccccc4)c3)cc2O)c1Oc1ccc(Cl)cc1 | 66.2% (active)
29 | CCOC(=O)COc1cc(OCC(=O)OCC)c2c(=O)cc(-c3ccccc3)oc2c1 | 70.3% (active)
30 | O=C1c2ccncc2C(=O)N1C1CCCCC1 | 12.5% (inactive)
31 | CC1C(c2ccccc2)=[N+]([O-])C2(CCCC2)N1O (stereo unspecified) | 37.7% (inactive)
32 | CC1=C(C)CC(C(=O)NNC(=O)c2ccccc2O)C(C(=O)O)C1 (stereo unspecified) | 21.8% (inactive)
33 | CCOC(=O)CSc1nnc(-c2ccco2)n1C | -20.3% (inactive)
34 | Cc1cc(Cl)c(S(=O)(=O)NCCC(=O)O)cc1OCC(N)=O | -23.5% (inactive)
35 | C[C@@H](Nc1nc(-c2ccccc2)nc2c1oc1ccccc12)C(=O)O | 11.2% (inactive)
36 | CCOC(=O)c1[nH]c2ccccc2c1N=C(C)N(CC)CC | -6.5% (inactive)
37 | O=C(CN1CCOCC1)Nc1c(-c2ccccc2)c2cc(Br)ccc2[nH]c1=O | -15.8% (inactive)
38 | O=C(NCc1cccnc1)c1ccc(CS(=O)(=O)c2ccc(Br)cc2)o1 | 95.6% (active)
39 | CCCOP(=O)(c1ccc(N(C)C)cc1)C(O)c1cc(OC)c(OC)c(OC)c1 (stereo unspecified) | -3.1% (inactive)
40 | O=C(Cn1nnc(-c2ccc3c(c2)OCO3)n1)NCc1ccco1 | 16.6% (inactive)
41 | Cc1ccc(NS(=O)(=O)c2c(C)[nH]c(=O)[nH]c2=O)cc1C | 4.6% (inactive)
42 | CCCCn1nc(C(=O)N2CCc3ccccc32)c2ccccc2c1=O | 41% (inactive)

Row | SMILES | inhibition
43 | CC(C)(C)OC(=O)c1c(N)n(CCCN2CCCC2=O)c2nc3ccccc3nc12 | -1.7% (inactive)
44 | COC(=O)c1sc(NC(=O)c2csc3c2CCCC3)nc1C | -7.3% (inactive)
45 | COc1ccc(Nc2nc(-c3ccccc3)cs2)cc1 | 31.7% (inactive)
46 | CC(=O)N1CCN(C(=O)Nc2cccc(C(F)(F)F)c2)CC1 | 4.5% (inactive)
47 | CC(C)NC(=O)C(=O)N/N=C/c1ccco1 | -20.6% (inactive)
48 | Cc1ccc(OC(=O)c2ccccc2C(=O)OCC(F)(F)C(F)F)cc1 | 84.1% (active)
49 | COc1ccc(OC)c(NC(=O)c2cnn(-c3ccccc3Cl)c2NC(=O)c2ccco2)c1 | 24.5% (inactive)
50 | Cc1cc(C)cc(N(CC(=O)NCC2CCCO2)S(=O)(=O)c2c(C)noc2C)c1 (stereo unspecified) | 64.1% (active)
51 | Cn1ncc2c(Nc3cccc4ccccc34)ncnc21 | -1.5% (inactive)
52 | COC(=O)C(C)N(C#N)c1nc(C)nc(C)n1 (stereo unspecified) | -136% (inactive)
53 | O=C(c1ccco1)N1CCN(C(=O)C2CC(c3ccc(Cl)c(Cl)c3)=NO2)CC1 (stereo unspecified) | 43.9% (inactive)
54 | COC(=O)c1ccccc1NC(=O)CN(Cc1ccc(Cl)cc1)S(C)(=O)=O | 55.5% (active)
55 | O=C(c1cccs1)N1CCN(C(=O)N2CCOCC2)CC1 | -2% (inactive)
56 | COc1ccc(C(CNC(=O)c2cccnc2SC)N2CCOCC2)cc1 (stereo unspecified) | 6.9% (inactive)
57 | CCOC(=O)C1=C(O)CSC1=Nc1cccc(Cl)c1 | 9% (inactive)
58 | COc1cccc(NC(=O)c2nn(C34CC5CC(CC(C5)C3)C4)cc2[N+](=O)[O-])c1 | 11.2% (inactive)
59 | COc1ccc(OC)c(-n2cc3c(=O)n(C)c(=O)n(C)c3c2)c1 | 78.8% (active)
60 | Cc1ccc(CNC(=O)c2ccccc2CCc2ccccc2)cc1 | 29.1% (inactive)
61 | CCOc1ccc2[nH]c(=O)c(CN(Cc3nnnn3Cc3ccccc3)CC3CCCO3)cc2c1 (stereo unspecified) | 13% (inactive)

— PubChem BioAssay AID777 (Sanford-Burnham Center for Chemical Genomics, 2007)
